Laboratory results published in the supplement of paper PMC6555819.

Key:
Test in all cases: PBM binding z-score (relative to random genomic background probes); higher = stronger binding; sequences stand for … in GC…GCGATTGACAGCGTAGAATGAAGG
[1] = system: FXR:RXRa (NR concentration 270 nM, RXRa partner concentration 90 nM)
Summary of the method: (§1)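 The probes on custom Agilent 4×180K protein-binding microarrays were double-stranded, with 34-nt variable regions bearing direct-repeat seeds, single-nucleotide variants, half-site ablations and random human genomic background sequences. Incubation lasted 1 h with ligand-free nuclear receptor dimers in PBS pH 7.4, 2% milk, 0.02% Triton X-100, 1 mM DTT, 0.2 mg/mL BSA and 0.4 mg/ml salmon testes DNA. Antibodies against each partner (one per run) detected bound dimers, and fluorescence scans were regression-normalized. Binding z-scores take the random background probes as reference.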

[2] = system: LXRa:RXRa (NR concentration 270 nM, RXRa partner concentration 90 nM)
Summary of the method: as §1

[3] = system: LXRa homodimer (NR concentration 270 nM)
Summary of the method: as §1

[4] = system: LXRb:RXRa (NR concentration 270 nM, RXRa partner concentration 90 nM)
Summary of the method: as §1

[5] = system: LXRb homodimer (NR concentration 270 nM)
Summary of the method: as §1

[6] = system: PPARa:RXRa (NR concentration 270 nM, RXRa partner concentration 90 nM)
Summary of the method: as §1

[7] = system: PPARg:RXRa (NR concentration 180 nM, RXRa partner concentration 90 nM)
Summary of the method: as §1

[8] = system: PPARg:RXRa 270nM:90nM, anti-RXR (NR concentration 270 nM, RXRa partner concentration 90 nM)
Summary of the method: as §1

[9] = system: PPARg:RXRa 30nM:10nM, anti-RXR (NR concentration 30 nM, RXRa partner concentration 10 nM)
Summary of the method: as §1

[10] = system: PPARg:RXRa 90nM:30nM, anti-RXR (NR concentration 90 nM, RXRa partner concentration 30 nM)
Summary of the method: as §1

[11] = system: PPARg:RXRa DBDmut IVT, anti-RXR (DBD mutation: RXRa K156A/R161A, NR concentration 270 nM, RXRa partner concentration 90 nM)
Summary of the method: as §1

[12] = system: PPARg:RXRa IVT, anti-PPARg (NR concentration 270 nM, RXRa partner concentration 90 nM)
Summary of the method: as §1

[13] = system: PPARg DBDmut:RXRa IVT, anti-PPARg (DBD mutation: PPARg1 K132A/R137A, NR concentration 270 nM, RXRa partner concentration 90 nM)
Summary of the method: as §1

[14] = system: PPARg DBDmut IVT, anti-PPARg (DBD mutation: PPARg1 K132A/R137A, NR concentration 270 nM)
Summary of the method: as §1

[15] = system: PPARg homodimer (NR concentration 180 nM)
Summary of the method: as §1

[16] = system: PXR:RXRa (NR concentration 270 nM, RXRa partner concentration 90 nM)
Summary of the method: as §1

[17] = system: PXR homodimer (NR concentration 270 nM)
Summary of the method: as §1

[18] = system: RARa:RXR (NR concentration 270 nM, RXRa partner concentration 90 nM)
Summary of the method: as §1

[19] = system: RARa homodimer (NR concentration 270 nM)
Summary of the method: as §1

[20] = system: RARb:RXRa (NR concentration 270 nM, RXRa partner concentration 90 nM)
Summary of the method: as §1

Row | Sequence | PBM binding z-score [1] | PBM binding z-score [2] | PBM binding z-score [3] | PBM binding z-score [4] | PBM binding z-score [5] | PBM binding z-score [6] | PBM binding z-score [7] | PBM binding z-score [8] | PBM binding z-score [9] | PBM binding z-score [10] | PBM binding z-score [11] | PBM binding z-score [12] | PBM binding z-score [13] | PBM binding z-score [14] | PBM binding z-score [15] | PBM binding z-score [16] | PBM binding z-score [17] | PBM binding z-score [18] | PBM binding z-score [19] | PBM binding z-score [20]
1 | CCTGCTAGCTCAATGGTCAGCTAAAGCAGCTCGC | -0.674 | -0.624 | -0.571 | -0.457 | -0.691 | -0.408 | -0.805 | -0.234 | -0.854 | -0.539 | -0.172 | -0.705 | -1.42 | -1.42 | -0.534 | -0.568 | -0.761 | -0.44 | -0.89 | 0.0479
2 | GCTGCTAGGTCAACTGATGGTCTGCTAAAGCTCG | 3.83 | 2.66 | -0.135 | 1.8 | 0.0375 | 3.45 | 2.31 | 2.78 | 0.103 | 1.81 | 4.88 | 4.03 | 0.365 | -0.14 | 1.69 | 1.37 | -0.53 | 2.39 | 0.112 | 4.1
3 | TCTGCTAGGCCAACGATGGTCAGCTAATCTGCTA | -1.19 | -0.741 | -1.19 | -1.05 | -1.1 | -0.375 | -0.327 | 0.663 | 1.12 | 0.978 | 1.09 | 0.619 | -0.0832 | -1.02 | -1.45 | -0.538 | -1.31 | -0.793 | -1.04 | 0.786
4 | CGTCCAAAGTCAATGCTAGGTCAGTGAAAGCATT | 0.216 | 0.789 | 0.816 | 0.482 | -0.125 | 0.696 | -0.177 | -0.216 | -0.538 | -0.284 | 0.0357 | 0.544 | -0.669 | -0.616 | 1.04 | 0.434 | -0.027 | 1.07 | 0.396 | 1.68
5 | CCTTACGGGTCACTGACAGGATATAGCATTTGGA | 5.3 | 3.68 | 0.191 | 3.28 | -0.185 | 5.22 | 4.58 | 4.24 | 1.5 | 2.88 | 3.33 | 3.54 | 1.02 | 0.966 | 2.23 | 3.03 | 0.183 | 3.85 | 1.33 | 3.95
6 | GCTGCTAGGTCAGGTCGGTCAGCTAACGGGTACG | 1.34 | 1.02 | 0.025 | 0.546 | -0.437 | 1.77 | 0.669 | 1.4 | -0.193 | 0.397 | 2.59 | 2.88 | -0.904 | -0.563 | 0.777 | 0.726 | -0.37 | 1.37 | -0.616 | 3.88
7 | CCGACTGGGGCAAAGTTTACCATACTCAGTACGA | -0.248 | 0.0946 | -0.139 | 0.553 | -0.586 | 3.67 | 8.3 | 7.72 | 6.38 | 8.55 | 4.45 | 4.71 | -0.8 | -0.571 | 0.875 | 0.182 | 0.0528 | 0.465 | -0.24 | 1.41
8 | CGAACGAGGGCATGAGTTGATTGCAAATGCCGAT | 0.319 | 0.271 | -0.529 | -0.0625 | -0.873 | 1.14 | 1.26 | 1.58 | 0.205 | 1.08 | 2.89 | 1.87 | -0.365 | -0.273 | 0.304 | 0.676 | 0.4 | 0.51 | -0.117 | 1.96
9 | CATACAGGGTGAGCTAGGCCAGAGTAGGGACGGC | 0.0783 | -0.27 | -0.348 | -0.501 | -0.241 | 0.234 | 0.608 | -0.129 | -0.308 | -0.186 | 0.503 | 1.32 | -0.282 | -0.518 | -0.692 | -0.394 | -0.379 | -0.0235 | -0.0733 | 0.894
10 | CCGAGTAGGTTATGGGGCATTCACGCAACGGTGA | 0.165 | 0.583 | -0.0835 | 0.908 | 0.284 | 2.27 | 3.48 | 4.67 | 2.32 | 4.69 | 3.46 | 3.48 | 0.0074 | -0.799 | 1.81 | -0.0726 | -0.244 | 0.125 | 0.665 | 1.06
11 | TTACCAAGGTGAGCTGAGGTCGTTGAGCCAACTC | 1.91 | 1.27 | -0.402 | 0.809 | -1.19 | 1.84 | -0.225 | 0.876 | -0.207 | 0.236 | 0.949 | 1.75 | -0.809 | -0.728 | -0.0553 | 5.03 | 0.369 | 2.08 | -0.816 | 1.76
12 | TCTCAGAGGACACGAAGGTCAGAGCTTTCCAGAG | 1.39 | 1.27 | 0.407 | 0.974 | -0.749 | 2.07 | 0.696 | 2.01 | 3.02 | 2.45 | 1.91 | 1.5 | -0.856 | -1.02 | 1.11 | 2.05 | 0.954 | 2.02 | -0.195 | 3.78
13 | AGAACGAGGGCACACTGAGTTGATAGCAGAGTAG | 0.801 | 0.517 | -0.135 | 0.356 | -0.454 | 2.02 | 1.96 | 1.64 | 0.493 | 1.01 | 3.87 | 3.8 | 0.337 | 0.314 | 0.871 | 1.29 | 0.305 | 0.924 | 0.142 | 2.16
14 | CGTCCAAGGTCAAAGGTCAGTGAAGAGATGACGG | 8.56 | 7.07 | 3.31 | 6.61 | 1.67 | 7.33 | 10.8 | 8.93 | 8.26 | 9.54 | 4.23 | 5.97 | 1.75 | 2.79 | 4.7 | 7.11 | 1.9 | 8.77 | 2.78 | 6.02
15 | GCTTACGGGTCAAAGGTTCTAGCATGAATAGAAT | 6.11 | 4.09 | -0.0816 | 4.09 | -0.186 | 5.91 | 8.84 | 7.78 | 7.78 | 8.24 | 5.13 | 5.05 | 0.842 | 0.712 | 1.45 | 4 | 0.0267 | 5.93 | 0.382 | 3.82
